Source: PubChem BioAssay (Tox21)
Where “and” joins values, the source holds several entries; their conditions need not be identical. Equal values may be shown once. Records with an inconclusive call do not appear. A call without a number means that no potency is given here. Some structures have more than one record in an assay (separate samples or runs), and their calls can disagree. Calls of active or inactive are those of the source. The call rests on the fitted dose curve; in most records, active means well fitted curve in the direction sought with a large enough effect in the repeat runs; inconclusive means weak or mixed curves; inactive means no such curve, though single readings can be large; an effect the other way counts as inactive or inconclusive.

Assays:
[1] = qHTS RealTime-Glo MT Cell Viability Assay in HEK293 cells - 40 hour (AID 1224874); settings: RealTime-Glo luminescence; max response: stronger effect = lower value; further: nearly all actives have a fitted effect of over 50% in size; further: potency means the concentration at half of the fitted maximal effect
In short: (§1)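 qHTS format; HEK293 cells with NanoLuc/prosubstrate reagent, 37 C/5% CO2 for 5 h pre-dosing; compounds 23 nL in DMSO; luminescence at each time point reflects viable cells.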

[2] = A CellTox Green Cytotoxicity Assay to monitor cytotoxicity in HEK293 cells - 24 hour (AID 1224875); further: nearly all actives have a fitted effect of over 45% in size; further: potency means the concentration at half of the fitted maximal effect
In short: (§2)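 Each value comes from one timepoint of a single continuous run in which HEK293 cells with CellTox Green were exposed to compound for up to 40 h at 37 C, dye fluorescence rising with cell death.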

[3] = A CellTox Green Cytotoxicity Assay to monitor cytotoxicity in HepG2 cells - 16 hour (AID 1224876); further: nearly all actives have a fitted effect of over 45% in size; further: potency means the concentration at half of the fitted maximal effect
In short: (§3)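 Continuous culture of HepG2 cells with a membrane-impermeant DNA dye; rising fluorescence marks dead cells. Compound exposure lasted up to 40 h at 37 C, with reads every 8 h from 0 h.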

[4] = qHTS RealTime-Glo MT Cell Viability Assay in HepG2 cells - 32 hour (AID 1224877); further: nearly all actives have a fitted effect of over 55% in size; further: potency means the concentration at half of the fitted maximal effect
In short: (§4)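 HepG2 suspension premixed with RealTime-Glo reagents is plated at 600 cells per well and left 5 h at 37 C/5% CO2. Compounds in DMSO then go in, and bioluminescence reflecting viable cell number is recorded over 40 h.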

[5] = A CellTox Green Cytotoxicity Assay to monitor cytotoxicity in HepG2 cells - 40 hour (AID 1224879); further: nearly all actives have a fitted effect of over 40% in size; further: potency means the concentration at half of the fitted maximal effect
In short: as §3

[6] = qHTS RealTime-Glo MT Cell Viability Assay in HEK293 cells - 0 hour (AID 1224880); further: nearly all actives have a fitted effect of over 45% in size; further: potency means the concentration at half of the fitted maximal effect
In short: as §1

[7] = A CellTox Green Cytotoxicity Assay to monitor cytotoxicity in HepG2 cells - 0 hour (AID 1224882); further: nearly all actives have a fitted effect of over 35% in size; further: potency means the concentration at half of the fitted maximal effect
In short: as §3

[8] = A CellTox Green Cytotoxicity Assay to monitor cytotoxicity in HepG2 cells - 32 hour (AID 1224883); further: nearly all actives have a fitted effect of over 50% in size; further: potency means the concentration at half of the fitted maximal effect
In short: as §3

[9] = qHTS RealTime-Glo MT Cell Viability Assay in HepG2 cells - 16 hour (AID 1224885); further: nearly all actives have a fitted effect of over 50% in size; further: potency means the concentration at half of the fitted maximal effect
In short: as §4

[10] = qHTS RealTime-Glo MT Cell Viability Assay in HEK293 cells - 24 hour (AID 1224886); further: nearly all actives have a fitted effect of over 50% in size; further: potency means the concentration at half of the fitted maximal effect
In short: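 Reads taken at 0, 8, 16, 24, 32 and 40 h from the same wells. HEK293 cells (600/well) carried RealTime-Glo reagents from seeding, with compound added after a 5 h settle at 37 C.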

[11] = qHTS RealTime-Glo MT Cell Viability Assay in HEK293 cells - 8 hour (AID 1224887); further: nearly all actives have a fitted effect of over 50% in size; further: potency means the concentration at half of the fitted maximal effect
In short: as §1

[12] = A CellTox Green Cytotoxicity Assay to monitor cytotoxicity in HEK293 cells - 16 hour (AID 1224888); further: nearly all actives have a fitted effect of over 35% in size; further: potency means the concentration at half of the fitted maximal effect
In short: as §2

[13] = qHTS RealTime-Glo MT Cell Viability Assay in HepG2 cells - 0 hour (AID 1224889); further: nearly all actives have a fitted effect of over 50% in size; further: potency means the concentration at half of the fitted maximal effect
In short: as §4

[14] = A CellTox Green Cytotoxicity Assay to monitor cytotoxicity in HepG2 cells - 8 hour (AID 1224890); further: nearly all actives have a fitted effect of over 45% in size; further: potency means the concentration at half of the fitted maximal effect
In short: as §3

[15] = qHTS assay to identify small molecule antagonists of the estrogen receptor alpha (ER-alpha) signaling pathway using the BG1 cell line in the presence of 0.1 nM 17-beta-estradiol - cell viability counter screen (AID 1259241); further: nearly all actives have a fitted effect of over 40% in size; further: potency means the concentration at half of the fitted maximal effect
In short: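 Live-cell protease activity (CellTiter-Fluor fluorescence, 30 min) was read in the same wells after VM7Luc4E2 cells had been exposed to compounds with 0.1 nM 17beta-estradiol for 22 hr at 37C.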

[16] = qHTS assay to identify small molecule antagonists of the androgen receptor (AR) signaling pathway using the MDA cell line in the presence of 0.5 nM R1881 - cell viability counter screen (AID 1259242); further: nearly all actives have a fitted effect of over 45% in size; further: potency means the concentration at half of the fitted maximal effect
In short: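 Fluorescence from CellTiter-Fluor, which reports protease activity of live cells, was read 30 min after reagent addition to MDA-kb2 cells that had been incubated 16 hr with compound and 0.5 nM R1881.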

[17] = qHTS RealTime-Glo MT Cell Viability Assay in HepG2 cells - 8 hour (AID 1224873); further: nearly all actives have a fitted effect of over 55% in size
In short: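 HepG2 cells (600/well) mixed with RealTime-Glo MT reagent, settled 5 h at 37 C/5% CO2 before compound addition. Nonlytic NanoLuc luminescence from viable-cell prosubstrate reduction read repeatedly during 40 h treatment at 37 C.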

[18] = A CellTox Green Cytotoxicity Assay to monitor cytotoxicity in HepG2 cells - 24 hour (AID 1224878); further: nearly all actives have a fitted effect of over 45% in size; further: potency means the concentration at half of the fitted maximal effect
In short: as §3

[19] = A CellTox Green Cytotoxicity Assay to monitor cytotoxicity in HEK293 cells - 32 hour (AID 1224881); further: nearly all actives have a fitted effect of over 40% in size; further: potency means the concentration at half of the fitted maximal effect
In short: as §2

[20] = A CellTox Green Cytotoxicity Assay to monitor cytotoxicity in HEK293 cells - 8 hour (AID 1224884); further: nearly all actives have a fitted effect of over 35% in size; further: potency means the concentration at half of the fitted maximal effect
In short: as §2

CC(N=C(NC#N)Nc1ccncc1)C(C)(C)C (centres undefined)
max response [1]: -0.652% (inactive) | Potency [2]: inactive | Potency [3]: inactive | Potency [4]: inactive | Potency [5]: inactive | Potency [6]: inactive | Potency [7]: inactive | Potency [8]: inactive | Potency [9]: inactive | Potency [10]: inactive | Potency [11]: inactive | Potency [12]: inactive | Potency [13]: inactive | Potency [14]: inactive | Potency [15]: inactive | Potency [16]: inactive

O=C(/C=C/c1ccccc1)OC/C=C/c1ccccc1
Potency [17]: inactive | Potency [3]: inactive | Potency [4]: inactive | Potency [18]: inactive | Potency [6]: inactive | Potency [19]: inactive | Potency [7]: inactive | Potency [8]: inactive | Potency [9]: inactive | Potency [10]: inactive | Potency [12]: inactive | Potency [13]: inactive | Potency [14]: inactive | Potency [15]: inactive | Potency [16]: inactive

CCCCCCCCCCCC(=O)OCC(C)OC(=O)CCCCC(=O)O (centres undefined)
max response [1]: 14.1% (inactive) | Potency [2]: inactive | Potency [3]: inactive | Potency [4]: inactive | Potency [18]: inactive | Potency [5]: inactive | Potency [6]: inactive | Potency [19]: inactive | Potency [7]: inactive | Potency [8]: inactive | Potency [20]: inactive | Potency [9]: inactive | Potency [10]: inactive | Potency [11]: inactive | Potency [12]: inactive | Potency [13]: inactive | Potency [15]: inactive | Potency [16]: inactive

CC(=O)c1ccc(C(C)=O)cc1
max response [1]: -3.34% (inactive) | Potency [2]: inactive | Potency [3]: inactive | Potency [4]: inactive | Potency [18]: inactive | Potency [5]: inactive | Potency [6]: inactive | Potency [19]: inactive | Potency [7]: inactive | Potency [8]: inactive | Potency [20]: inactive | Potency [9]: inactive | Potency [10]: inactive | Potency [11]: inactive | Potency [12]: inactive | Potency [13]: inactive | Potency [15]: inactive | Potency [16]: inactive

CN(C)c1ccc(C(=C2C=CC(=[N+](C)C)C=C2)c2ccc(N(C)C)cc2)cc1
Potency [2]: inactive | Potency [3]: 10.9 µM (active) and inactive | Potency [4]: 30.7 µM (active) and 24.5 µM (active) and 21.3 µM (active) | Potency [18]: 10.9 µM (active) and 12.3 µM (active) and 19 µM (active) | Potency [5]: 10.9 µM (active) and 12.3 µM (active) and 21.3 µM (active) | Potency [6]: inactive | Potency [19]: inactive | Potency [7]: inactive | Potency [8]: 10.9 µM (active) and 11 µM (active) and 19 µM (active) | Potency [20]: inactive | Potency [9]: 21.8 µM (active) and 24.5 µM (active) | Potency [11]: 21.8 µM (active) and 43.6 µM (active) | Potency [12]: inactive | Potency [13]: inactive | Potency [14]: inactive | Potency [15]: 8.59 µM (active) and 6.86 µM (active) and 5.31 µM (active) | Potency [16]: 7.66 µM (active) and 6.86 µM (active) and 3.35 µM (active)

O=C1OC2(c3ccc(O)cc3Oc3cc(O)ccc32)c2ccc(N=C=S)cc21
Potency [2]: 17.7 µM (active) | Potency [3]: 15.8 µM (active) | Potency [18]: 15.8 µM (active) | Potency [5]: 15.8 µM (active) | Potency [6]: 44.4 µM (active) | Potency [19]: 17.7 µM (active) | Potency [7]: 15.8 µM (active) | Potency [8]: 15.8 µM (active) | Potency [20]: 15.8 µM (active) | Potency [12]: 12.5 µM (active) | Potency [13]: 22.3 µM (active) | Potency [14]: 15.8 µM (active) | Potency [15]: inactive | Potency [16]: inactive

C=CC(=O)Nc1cc2c(Nc3ccc(F)c(Cl)c3)ncnc2cc1OCCCN1CCOCC1
Potency [1]: 9.52 µM (active) | Potency [2]: 19 µM (active) | Potency [3]: 21.3 µM (active) | Potency [18]: 10.7 µM (active) | Potency [5]: 6.01 µM (active) | Potency [19]: 12 µM (active) | Potency [7]: inactive | Potency [8]: 6.01 µM (active) | Potency [20]: inactive | Potency [11]: 9.52 µM (active) | Potency [12]: inactive | Potency [13]: 9.52 µM (active) | Potency [14]: inactive | Potency [16]: 376 nM (active)

CCCCCCCC/C=C\CCCCCCCCN
Potency [2]: 21.3 µM (active) | Potency [19]: 23.9 µM (active) | Potency [7]: inactive | Potency [9]: 23.9 µM (active) | Potency [10]: 21.3 µM (active) | Potency [11]: 23.9 µM (active) | Potency [12]: 23.9 µM (active) | Potency [13]: inactive | Potency [15]: inactive | Potency [16]: inactive

CCCCCCCCCCCCOCCOCCOCCOCCOCCOCCOCCOCCOCCO
Potency [1]: 4.77 µM (active) | Potency [2]: 13.4 µM (active) | Potency [3]: 23.9 µM (active) | Potency [18]: 23.9 µM (active) | Potency [5]: 23.9 µM (active) | Potency [6]: inactive | Potency [19]: 10.7 µM (active) | Potency [7]: inactive | Potency [8]: 23.9 µM (active) | Potency [10]: 5.35 µM (active) | Potency [11]: 10.7 µM (active) | Potency [12]: 12 µM (active) | Potency [13]: inactive | Potency [15]: 13.3 µM (active)

Cc1cc(-c2ccc(N=Nc3cc(S(=O)(=O)O)c4ccccc4c3N)c(C)c2)ccc1N=Nc1cc(S(=O)(=O)O)c2ccccc2c1N
Potency [3]: inactive | Potency [4]: inactive | Potency [5]: inactive | Potency [6]: inactive | Potency [7]: inactive | Potency [8]: inactive | Potency [20]: inactive | Potency [9]: inactive | Potency [11]: inactive | Potency [12]: inactive | Potency [13]: inactive | Potency [14]: inactive | Potency [15]: inactive
